# Bioassay records deposited in PubChem BioAssay by Broad Institute.
# Most compounds without a hit are left out; they make up all but 6.7% or so of the library.
# T cruzi growth: T. cruzi intracellular proliferation inhibitors, primary screen, cell-based, beta-gal Tulahuen parasites, NIH3T3 host, luminescence; T. cruzi beta-gal in NIH3T3, GalScreen luminescence, 90 h; inhibition, % at 8.34 µM; 77,000 tested, 5.9% active; AID 624255, 2012;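 active = mean inhibition above about 93%, with at least 55% of replicates each passing it, limit read from the data, passing the limit was not always enough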
# Pf Dd2 growth: P. falciparum Dd2 growth inhibitors, primary screen, SYBR Green fluorescence, single dose replicates | 72 h; stronger effect = lower value | activity change, % at 10 µM | 94,000 tested, 2.3% active | AID 1159554, 2015; in the data active = activity change below about -80%
# C diff growth: C. difficile growth inhibitors, primary screen, HTS. Clostridium difficile clinical isolate growth, OD600, 24 h; stronger effect = lower value. growth activity, negative = inhibition, % at 16 µg/mL (by protocol). 86,000 tested, 0.25% active;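 active = mean growth activity at or below -80% and every replicate also at or below -80%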;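 also: 0% = DMSO wells and -100% = levofloxacin 16 µg/mL wells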
# * = called active by the depositor; . = no result given.
SMILES,T cruzi growth,Pf Dd2 growth,C diff growth
C[C@@H]1CN([C@@H](C)CO)C(=O)c2cc(NC(=O)Nc3cccc4ccccc34)ccc2O[C@@H](C)CCCCO[C@H]1CN(C)C(=O)C1CCCCC1,46,-51,0
CO[C@H]1CN(C)C(=O)c2cc(NC(=O)C3CC3)ccc2OC[C@H](C)N(Cc2cc(F)ccc2F)C[C@H]1C,95,-88*,.
CCCC#Cc1ccc2c(c1)O[C@H](CN(C)C(=O)c1cnccn1)[C@@H](C)CN([C@@H](C)CO)S2(=O)=O,51,-39,5
OC[C@H]1CC[C@@H]2O[C@H](CCc3ccc(-c4ccc(F)cc4)cc3)[C@H](n3cc(C4CC4)nn3)C[C@@H]2O1,.,-82*,3
CCCC#Cc1ccc2c(c1)O[C@H](CN(C)C(=O)C1CC1)[C@@H](C)CN([C@H](C)CO)S2(=O)=O,72,-27,3
C[C@H]1CN([C@@H](C)CO)C(=O)c2cccc(NC(=O)Nc3ccc(F)cc3)c2O[C@H]1CN(C)Cc1ccc(C(=O)Nc2ccccc2N)cc1,.,-71,13
C[C@@H]1CCCCO[C@@H](CN(C)C(=O)NC2CCCCC2)[C@H](C)CN([C@@H](C)CO)C(=O)c2cc(NC(=O)Nc3cccc4ccccc34)ccc2O1,82,-31,-7
C[C@H](O)C#Cc1ccc2c(c1)O[C@H](CN(C)C(=O)CC1CC1)[C@H](C)CN([C@@H](C)CO)S2(=O)=O,15,.,0
C=CCCN(CC#C[C@H]1Oc2ccccc2S(=O)(=O)N2CCC[C@@H]12)S(=O)(=O)c1ccc(C)cc1,.,.,-6
Cc1noc(C)c1S(=O)(=O)N(C)C[C@H]1OCCCC[C@@H](C)Oc2ccc(NC(=O)Nc3ccccc3)cc2C(=O)N([C@H](C)CO)C[C@@H]1C,.,-20,3
C[C@H]1CN([C@@H](C)CO)C(=O)CCCn2cc(nn2)CO[C@@H]1CN(C)C(=O)C1CC1,4,3,-3
C[C@@H]1CN([C@H](C)CO)C(=O)c2cc(NC(=O)c3ccccc3)ccc2O[C@@H](C)CCCCO[C@@H]1CN(C)S(=O)(=O)c1ccc(F)cc1,.,-85*,5
Cc1cc(C(=O)Nc2cccc3c2O[C@@H](CN(C)S(=O)(=O)c2cccs2)[C@H](C)CN([C@@H](C)CO)C3=O)n(C)n1,-182,8,.
O=C(O)[C@H]1[C@H](CO)[C@H]2Cn3c(cccc3=O)[C@H]2N1C(=O)NC1CCCC1,42,.,-4
C[C@@H]1CCCCO[C@@H](CN(C)C(=O)Nc2ccc3c(c2)OCO3)[C@@H](C)CN([C@@H](C)CO)C(=O)c2cc(NC(=O)Nc3cccc4ccccc34)ccc2O1,.,-91*,1
C[C@@H]1CN([C@H](C)CO)S(=O)(=O)c2ccc(-c3ccccc3F)cc2O[C@H]1CN(C)C(=O)C1CC1,-11,-39,-17
C[C@@H]1CN([C@H](C)CO)C(=O)c2cccc(NC(=O)CCCCCC(=O)Nc3ccccc3N)c2O[C@H]1CN(C)Cc1ccc(Cl)c(Cl)c1,.,-86*,-10
CCCN(C)C[C@H]1OCCCC[C@H](C)Oc2ccc(NS(=O)(=O)c3ccc(C)cc3)cc2C(=O)N([C@@H](C)CO)C[C@@H]1C,33,-90*,4
COc1ccc(S(=O)(=O)Nc2ccc3c(c2)C(=O)N([C@H](C)CO)C[C@@H](C)[C@H](CN(C)C(=O)Nc2ccccc2)OCCCC[C@@H](C)O3)cc1,67,-36,2
CC(=O)N1CC[C@@H]2[C@H](CO)Nc3ccc(-c4cccc(F)c4)cc3[C@@H]21,66,25,-6
Cc1noc(C)c1S(=O)(=O)Nc1ccc2c(c1)C(=O)N([C@@H](C)CO)C[C@H](C)[C@@H](CN(C)S(=O)(=O)c1ccc(Cl)cc1)OCCCC[C@@H](C)O2,78,-84*,12
COc1ccccc1-c1cnc2c(c1)C(=O)N([C@@H](C)CO)C[C@@H](C)[C@H](CN(C)Cc1ccc(C(=O)O)cc1)O2,33,-8,1
C[C@H]1CN([C@@H](C)CO)C(=O)c2cc(NC(=O)C3CC3)ccc2O[C@H]1CN(C)S(=O)(=O)c1cn(C)cn1,-26,24,.
O=C(C[C@H]1CC[C@H]2[C@@H](COC[C@@H](O)CN2Cc2nccs2)O1)NCc1ccc(Cl)cc1,9,8,.
CN1CCN(C(=O)C[C@@H]2CC[C@@H]3[C@@H](COc4ccc(NC(=O)C5CC5)cc4C(=O)N3C)O2)CC1,19,4,4
C[C@H](CO)N1C[C@H](C)[C@H](CN(C)CC2CC2)Oc2ccc(NC(=O)Nc3cccc4ccccc34)cc2CC1=O,.,-89*,-3
Cc1noc(C)c1S(=O)(=O)Nc1cccc2c1O[C@@H](CN(C)Cc1ccc(-c3ccccc3)cc1)[C@@H](C)CN([C@@H](C)CO)C2=O,27,-3,.
O=C(C[C@@H]1C=C[C@@H](NC(=O)C2CC2)[C@H](CO)O1)NC1CCC1,-10,11,.
